# Compounds with a hit are over-represented: about 0.99% of the library has one in this group of screens.
# AMA1-RON2 inh: qHTS for Inhibitors of AMA1-RON; Towards Development of Antimalarial Drug Lead: Primary Screen | Plasmodium falciparum AMA1 (3D7) - RON2 peptide interaction | AlphaScreen AMA1-biotinylated RON2 peptide binding | Potency, µM (doses to about 58.2 µM), for the others: at the top dose activity change, negative = inhibition, most hits filed as inhibitors | 360,000 compounds, 0.2% hits;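 note: 0% = vehicle wells and -100% = peptide control; nearly all actives have a fitted effect of over 45% in size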
#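 AMA1 (3D7) with his tag at 25 nM final met compounds first, then biotinylated RON2 peptide at 25 nM; detection used donor plus acceptor beads, 10 µg/mL apiece, read by AlphaScreen after 30 min at room temperature.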
# NS1 inh: qHTS Assay for Inhibitors of Influenza NS1 Protein Function; Potency, µM (titrated, usually from 46.1 µM), inactives show top-dose activity, positive = more growth; 270,000 compounds, 0.4% hits; AID 2326, 2010; calls by dose curve; note: actives are rising curves; nearly all actives have a fitted effect of over 50% in size
#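 A cell-based growth assay was used: compounds that relieve NS1-induced slow growth of budding yeast raise OD600. Assay medium was yeast nitrogen base with ammonium sulphate and -URA supplement, pH 6.0, with 2% galactose.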
# AmpC detergent: qHTS Inhibitors of AmpC Beta-Lactamase (assay with detergent); P00811; AmpC hydrolysis of nitrocefin, absorbance 480 nm, 0.01% Triton; Potency, µM (highest dose often 114 µM), for inactives: at the highest dose activity change, negative = inhibition, usual class: inhibitors; 370,000 compounds, 0.041% hits;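 note: 0% = no-compound wells and -100% = no-enzyme wells; nearly all actives have a fitted effect of over 25% in size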
# Target sequence (P00811 whole entry, looked up): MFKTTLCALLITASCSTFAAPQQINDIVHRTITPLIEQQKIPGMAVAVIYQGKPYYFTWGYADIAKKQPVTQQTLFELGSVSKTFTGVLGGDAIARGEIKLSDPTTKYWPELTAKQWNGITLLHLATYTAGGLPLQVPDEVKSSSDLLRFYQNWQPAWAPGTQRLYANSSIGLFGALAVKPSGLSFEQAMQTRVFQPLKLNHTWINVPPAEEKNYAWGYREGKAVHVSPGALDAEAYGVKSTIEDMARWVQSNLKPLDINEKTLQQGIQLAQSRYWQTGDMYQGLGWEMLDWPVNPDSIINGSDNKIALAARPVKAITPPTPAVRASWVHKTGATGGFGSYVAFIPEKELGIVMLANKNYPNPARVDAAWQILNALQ
#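 20 mM phosphate pH 7.0 + 0.01% (detergent screen) or 0.0001% Triton X-100; 5.3 nM AmpC reagent; cpd preinc 15 min RT; nitrocefin (800 uM stock) to start; A480 q20 s × 4 min; Activity was normalised to no-enzyme and no-compound control wells.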
# SARS PLpro yeast: qHTS of Yeast-based Assay for SARS-CoV PLP; S. cerevisiae expressing SARS-CoV PLpro, growth rescue; Potency, µM (doses to about 32.9 µM), without a hit: top-dose activity, positive = growth rescue, actives largely listed as activators; 330,000 compounds, 0.19% hits; calls by dose curve; note: 0% is about no effect; nearly all actives have a fitted effect of over 55% in size
# AmpC inh no detg: qHTS Inhibitors of AmpC Beta-Lactamase (assay without detergent) | AmpC nitrocefin hydrolysis, absorbance 480 nm, 0.0001% Triton | Potency, µM (titrated, usually from 57.1 µM), for inactives: at the highest dose activity change, negative = inhibition, most hits filed as inhibitors | 330,000 compounds, 0.52% hits;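 note: plate controls were no compound for no effect and no enzyme for full effect; nearly all actives have a fitted effect of over 20% in size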
#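 AmpC (5.3 nM in the dispensed reagent) in 20 mM phosphate pH 7.0 with 0.01% (detergent screen) or 0.0001% Triton X-100 was preincubated with compounds for 15 min at room temperature. Nitrocefin was then added from an 800 uM solution, and hydrolysis was followed at 480 nm.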
# * = called active by the depositor; ? = inconclusive; · = no result given; ! = not active in a repeat; [ ] = remark or other dose. Unless noted, calls come from the whole dose curve; as a rule, active = well fitted curve in the direction sought with a large enough effect; inconclusive = small, poorly fitted or top-dose-only effect, or another doubt; inactive = no such curve, though single readings can be large; an effect the other way counts as inactive or inconclusive. Potency is the fitted concentration of half-maximal effect.
SMILES,AMA1-RON2 inh,NS1 inh,AmpC detergent,SARS PLpro yeast,AmpC inh no detg
CCOC(=O)CN1CC23C=CC(O2)C(C(=O)Nc2ccc(C(C)=O)cc2)C3C1=O (stereo not given),0%,-16%,?,7%,1.1µM*
Cc1ccc(C(=O)NNC(=O)CCCN2C(=O)/C(=C/c3ccccc3Cl)SC2=S)cc1,59%,-1%,1%,1%,32µM*
COc1ccccc1Nc1nc(N)nc(CSC(=S)N2CCCCC2C)n1 (stereo not given),9%[2.32 µM],-7%,-1%,13µM*,-14%
COc1ccc(/C=N/NC(N)=S)cc1,33%,-8%,0%,27%,-22%
CN(C)c1ccc(-n2cccc2/C=C/[N+](=O)[O-])cc1,7.1µM*,·,-3%,-15%,-21%
O=C(CC1(O)C(=O)N(CCc2ccccc2)c2ccc(Br)cc21)c1ccccc1O (stereo not given),·,·,-3%,·,·
O=C(Cn1cnc2c(nnn2Cc2ccccc2)c1=O)NCC1CCCO1 (stereo not given),5%,-16%,?,-2%,-9%
Cc1ccc(N=Cc2cc3c(cc2O)OC(N)=C(C#N)C3c2ccccc2)cc1 (stereo not given),38%,-2%,-17%,0%,20µM*
O=C(Cc1nc2ccccc2[nH]1)N/N=C/c1ccccc1,60%,?,-5%,-3%,-26%
CCN(CC)c1ccc(NC(=O)CSc2nc3ccccc3c(=O)[nH]2)cc1,-9%,-12%,?,-1%,20µM*
Cc1cccc(/C=C/C(=O)c2cc(Br)ccc(=O)c2O)c1,?,-119%,-8%,16%,32µM*
Cc1cc(N=Nc2ccc(C)c(N=Nc3cc(C)c(N)cc3N)c2)c(N)cc1N,22µM*,5%,-8%,1%,21%
O=C(Nc1cccc(Br)c1)c1ccccc1-c1ccccc1,-7%,-39%,1%,-63%,-17%
CN(Cc1cnccn1)C(=O)C1CCC(=O)N(CCc2ccccc2)C1 (stereo not given),-1%,13%,-2%,7%,-14%
CC(C)c1nc2oc3c(N4CCNCC4)ncnc3c2c2c1CCC2,-7%,3.2µM*,·,·,·
Cc1ccn2cc(CCNC(=O)Cc3cccs3)nc2c1,7%,4%,7%,0%,-7%
COc1ccc(/C=N/NC(=O)c2nc(-c3ccccc3)cc(-c3ccccc3)n2)cc1OC,-6%,15%,?,-16%,39%
COC(=O)C1=C(C)OC(N)=C(C#N)C1c1ccc(OC)c(CSc2ccccn2)c1 (stereo not given),-15%,-19%,1%,-5%,0.22µM*
CCOC(=O)c1c(C)oc2ccc(N(C(C)=O)S(=O)(=O)c3c(C)cc(C)cc3C)cc12,·,·,0%,·,·
NNC(=O)c1nc[nH]c1C(=O)Nc1ccccn1,?,7%,-1%,14µM*,-30%
CCCCCCOc1ccc(-c2nc3ccc(Br)cc3c(=O)o2)cc1,·,·,13%,·,·
Cc1c(CNCCCc2ccccc2)c(C(=O)O)c(C)n1Cc1ccc(Cl)cc1,·,·,16%,·,·
CCOc1ccc(NC(=O)c2cc3c(C)nc4ccccc4c3o2)cc1,0%,1%,?,-7%,5µM*
O=C1C2ON(c3ccccc3)C(c3ccccc3F)C2C(=O)N1c1ccccc1 (stereo not given),1%,-45%,-18%,-5%,-12%
Cc1ccc(C2(C)NC(=O)N(CC(=O)c3ccc(Cl)s3)C2=O)cc1 (stereo not given),0%,10%,-9%,-20%,28µM*
SMILES,AMA1-RON2 inh,NS1 inh,AmpC detergent,SARS PLpro yeast,AmpC inh no detg
C/C(=N\NS(=O)(=O)c1ccccc1)c1ccccc1,12%,-7%,0%,0%,-21%
O=C(O)C1Nc2c(O)cc(Cl)c([N+](=O)[O-])c2C2C=CCC12 (stereo not given),2.2µM*,·,40µM*,?,7.1µM*
C#CCn1c(=NC(=O)CN2C(=O)CCC2=O)sc2cc(S(N)(=O)=O)ccc21,-20%,-1%,-9%,-31%,-16%
O=C(/C=C/c1ccc(O)c(O)c1)c1ccc(S(=O)(=O)N2CCCCCC2)cc1,-16%,0%,?,?,25µM*
O=C(NCCN1CCOCC1)c1cc(-c2ccc(Cl)cc2)on1,2%,-4%,3%,4%,-1%
O=C(CNC(=S)NC(=O)c1cccc([N+](=O)[O-])c1)c1ccccc1,99%,12%,-8%,12%,13µM*
COc1ccc(C(=O)NC(=S)Nc2ccc(N3CCCC3)cc2)cc1,-4%,·,?,-1%,-20%
CCOC(=O)CSc1nc2nc(C)cc(C)n2n1,2%,9%,?,1%,10µM*
COc1cc(C2NC(=S)NC(C)=C2C(=O)c2ccccc2)ccc1O (stereo not given),-2%,25%,-5%,0%,14µM*
O=C(N/N=C/c1ccccn1)c1cccc(NC(=O)c2ccccc2Cl)c1,129%,0%,1%,1%,18µM*
CCOC(=O)c1c(C)[nH]c(C)c1S(=O)(=O)NCC(=O)N(C)c1ccc(C)c(C)c1,·,·,2%,·,·
Cc1ccccc1Cn1cc(CCC(=O)NC(C)c2ccccc2)c2ccccc21 (stereo not given),·,·,22%,·,·
CCOc1ccc2[nH]c(=O)c(CN(CC3COCCO3)C(=O)c3ccco3)cc2c1 (stereo not given),-11%,0%,-6%,8%,-33%
Cc1coc2c1C(=O)C(=O)c1c-2ccc2c1CCCC2(C)C,?,-21%,-1%,-4%,10µM*
Cc1ccc(C(=O)Nc2ncc(Cc3ccc(F)cc3)s2)o1,1%,-6%,?,0%,32µM*
COC(=O)c1ccc(NC(=O)C2CCN(C(=O)c3cc(OC)c(OC)c(OC)c3)CC2)cc1,0%,-5%,?,6%,-1%
NS(=O)(=O)c1cccc(NC(=O)COC(=O)Cc2ccc(S(=O)(=O)N3CCCCC3)s2)c1,0%,·,-5%,5%,32µM*
CC(=O)OC1=CC2=CC[C@H]3[C@H]4CCC(=O)[C@@]4(C)CC(=O)[C@]3(S)[C@]2(C)CC1,·,0%,·,·,·
O=C1C(Cl)=C(NCCc2ccccc2)C(=O)c2ccccc21,13µM*,·,·,·,·
COc1cc([N+](=O)[O-])cc(/C=N/NC(=O)C(C)Nc2ccccc2C)c1O (stereo not given),16%,9%,?,22µM*,-33%
Cc1ccc(C)c(NC(=O)c2cnn(-c3cccc(F)c3)c2C2CCN(C(=O)OC(C)(C)C)CC2)c1,·,·,-5%,·,·
CCCCn1c(SCC(=O)Nc2cc(C)on2)nnc1-c1cccs1,-2%,0%,-6%,2%,-11%
Cc1nc2ccccc2c2oc(C(=O)NC3CC3)cc12,-10%,-32%,-11%,13%,-19%

# Source: PubChem BioAssay
